The whole screen tested about 310,000 compounds, of which about 14,000 (4.5%) showed an effect of 50% or more. Effects have a minus sign here. What follows is part of a selection rich in strong results, with near analogues and random picks from the rest.
These compounds were tested against human ether-à-go-go-related gene (hERG) potassium channel (human, UniProt Q12809) (assay: primary screen, population patch clamp on CHO cells stably expressing hERG; higher = less effect of the substance).
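Also: peak tail current of the secondary pulse compared with the same well before compound.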

human ether-à-go-go-related gene (hERG) potassium channel, sequence (Q12809 whole entry, looked up): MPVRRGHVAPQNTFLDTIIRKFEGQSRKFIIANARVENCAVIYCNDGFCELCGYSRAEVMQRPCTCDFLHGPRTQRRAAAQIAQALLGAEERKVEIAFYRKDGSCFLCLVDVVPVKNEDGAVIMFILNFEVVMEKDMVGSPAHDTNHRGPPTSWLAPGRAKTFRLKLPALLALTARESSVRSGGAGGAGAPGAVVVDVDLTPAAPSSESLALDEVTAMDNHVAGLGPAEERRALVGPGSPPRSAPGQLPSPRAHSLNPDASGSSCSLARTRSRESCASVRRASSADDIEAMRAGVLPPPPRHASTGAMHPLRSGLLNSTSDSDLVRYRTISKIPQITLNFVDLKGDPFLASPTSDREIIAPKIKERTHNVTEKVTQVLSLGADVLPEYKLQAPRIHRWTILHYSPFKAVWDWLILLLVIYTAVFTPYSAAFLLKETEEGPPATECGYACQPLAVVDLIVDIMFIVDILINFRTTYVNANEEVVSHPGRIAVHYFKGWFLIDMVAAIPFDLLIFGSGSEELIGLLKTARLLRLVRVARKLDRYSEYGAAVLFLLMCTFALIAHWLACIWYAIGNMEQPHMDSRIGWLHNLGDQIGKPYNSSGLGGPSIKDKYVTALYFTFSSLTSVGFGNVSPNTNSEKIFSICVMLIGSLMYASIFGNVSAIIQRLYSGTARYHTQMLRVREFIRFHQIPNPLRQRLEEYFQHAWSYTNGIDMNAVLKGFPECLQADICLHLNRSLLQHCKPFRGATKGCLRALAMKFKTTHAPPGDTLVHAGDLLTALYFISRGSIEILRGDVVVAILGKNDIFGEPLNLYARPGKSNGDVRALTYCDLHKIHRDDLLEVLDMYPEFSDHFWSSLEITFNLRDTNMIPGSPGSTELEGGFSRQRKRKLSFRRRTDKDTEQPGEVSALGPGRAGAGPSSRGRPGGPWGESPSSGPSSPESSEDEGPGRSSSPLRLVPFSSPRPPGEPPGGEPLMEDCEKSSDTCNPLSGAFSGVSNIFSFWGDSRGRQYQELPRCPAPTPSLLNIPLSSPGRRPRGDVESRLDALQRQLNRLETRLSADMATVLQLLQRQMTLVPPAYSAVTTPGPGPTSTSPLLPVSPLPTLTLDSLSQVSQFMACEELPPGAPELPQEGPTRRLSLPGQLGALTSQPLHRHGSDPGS

Structure (SMILES) | hERG current change (%, negative = inhibition) at 10uM
CC(=O)N1CCN(C(=S)c2ccc([N+](=O)[O-])cc2)CC1 | -3.4%
COc1ccccc1NC(=O)/C(=C/c1cccs1)NC(=O)c1ccco1 | -33.1%
Fc1ccc(NC(=S)N2CCCC2)cc1 | -1.37%
CN1CCN(C(=O)COc2ccc(N(C)S(=O)(=O)c3ccc(F)cc3)cc2)CC1 | -4.56%
Cn1c(=O)c2c(nc(CN3CCN(C(=O)c4ccco4)CC3)n2CCCO)n(C)c1=O | -27.6%
CCOc1cc2c(cc1OCC)C(c1ccccc1)N(c1ccccc1)C(=O)C2 (stereo not drawn) | -6.2%
Br.C=CCN1C(c2ccc(OCC)cc2)=CS/C1=C(\C#N)c1nnc2n1CCCCC2 | -37.9%
COCCNC(=O)[C@H](CSCc1ccccc1)N1Cc2ccccc2C1=O | -42.6%
CC1=NN(C(=O)c2ccccc2Cl)C(O)(c2cccnc2)C1 (stereo not drawn) | 17.8%
O=C(CN(Cc1ccc(F)cc1)C(=O)CCC(=O)Nc1nccs1)NCc1ccccc1 | -35.6%
O=C(CCn1c(=O)oc2ccccc21)N1CCN(c2ccc(F)cc2)CC1 | -58%
CC1CCN(S(=O)(=O)c2ccc(NC(=O)[C@@H]3CCCC[C@@H]3C(=O)O)cc2)CC1 | 9.64%
C=CCn1c(=O)n2ncnc2c2c3c(sc21)CCCC3 | -59.3%
C/C=C/c1cc(OC)c2c(c1)[C@H](C)[C@@H](c1ccc(O)c(OC)c1)O2 | 15.9%
O=C(N/N=C/c1ccccn1)c1ccccc1 | 2.75%
CCOC(=O)c1cccc(Nc2ncnc3ccccc23)c1.Cl | -24.9%
Nc1ccc(S(=O)(=O)Nc2nc(-c3ccccc3)cc(-c3ccccc3)n2)cc1 | 21.6%
COc1ccccc1C(=O)Nc1ccc(OC(C)C(=O)N2CCOCC2)cc1 (stereo not drawn) | 1.1%
Cc1cc(Cl)ccc1OCC(=O)Nn1c(C)ccc1C | 3.73%
CCCn1ncc(CN2CCC(n3nccc3NC(=O)CCc3ccccc3)CC2)c1C | -26.2%
COc1ccc(N2CCN(C(C)=C3C(=O)c4ccccc4C3=O)CC2)cc1 | -53.3%

Structure (SMILES) | hERG current change (%, negative = inhibition) at 10uM
CCN1CCN(c2cc(C)c3cc(NC(=S)N4CCCC4)ccc3n2)CC1 | -15.9%
CCCCN(CCCC)C(=O)CCS(=O)(=O)c1ccc2c(c1)n(C)c(=O)c(=O)n2C | -69.2%
CCSc1nsc(SCC)c1C(N)=O | 7.66%
COc1cccc(N2CCN(C(=O)CC(NC(=O)c3ccccc3)c3ccccc3)CC2)c1 (stereo not drawn) | -65%
Cc1nc(CN2CCN(Cc3nc(C(c4ccccc4)c4ccccc4)no3)CC2)cs1 | -45.5%
COc1ccc(CC(=O)Nc2c(C(=O)N3CCN(c4ncccn4)CC3)oc3ccccc23)cc1OC | -46.8%
Cn1c2ccccc2c2cnn(CC(=O)N3CCC4(CC3)OCCO4)c(=O)c21 | -22.2%
COc1ccccc1N1CCN(C2CCCN(C(=O)c3oc(C)cc3C)C2)CC1 (stereo not drawn) | -47.9%
Cn1c(CSCc2ccc(F)cc2)nnc1SCC(=O)Nc1cccc(C(=O)O)c1 | 9.71%
Cc1ccc(S(=O)(=O)N2CCOCC2)cc1NC(=O)CSc1ncccn1 | -4.68%
O=C(C1CCN(c2ncnc3c2sc2cccc(F)c23)CC1)N1CCOCC1 | -27.8%
Cc1nc2c(C)cccc2c2c1COC2 | 7.98%
O=C(c1ccoc1)N1CCCC(N2CCN(c3ccc(F)cc3)CC2)C1 (stereo not drawn) | -48.1%
CCCc1cc(N2CCCC(C(=O)Nc3c(OC)cccc3OC)C2)n2ncnc2n1 (stereo not drawn) | -10.7%
CS(=O)(=O)c1ccc(NCC2CCCO2)c([N+](=O)[O-])c1 (stereo not drawn) | 9.48%
CN(C)c1ccc(C2CC(=O)NC3=C2C(=O)CC(C)(C)C3)cc1 (stereo not drawn) | 1.9%
O=c1cc(N2CCCCC2)c(-c2ccccc2)nn1Cc1ccc(Cl)cc1 | -1.99%
O=C(NC1CCCc2ccccc21)c1cn2ccccc2n1 (stereo not drawn) | -25.5%
Cc1cc(C)nc(Oc2ccc(Br)cc2Br)n1 | 19.1%
O=C(NNc1nc(-c2ccccc2)cs1)c1cccs1 | 10.7%
O=C(Nc1ccc(F)cc1)C1CCN(c2ncnc3c2nc2n3CCCCC2)CC1 | -7.35%

Structure (SMILES) | hERG current change (%, negative = inhibition) at 10uM
O=C(COC(=O)C1CCCN1C(=O)c1cccs1)Nc1ccc2c(c1)OCO2 (stereo not drawn) | -11.9%
Cc1ccc(CNC(=O)CCC2CCCN(Cc3cc4ccccc4o3)C2)o1 (stereo not drawn) | -69.2%
Cc1ccc(C(=O)N/C(=C/c2ccccc2)C(=O)NCC2CCCO2)cc1 (stereo not drawn) | -21.7%
COc1ccc(NC(=O)CN(C)C(=O)CCCNC(=O)c2ccc(Cl)cc2)cc1 | -30.8%
O=C(c1ccc(N2CCCC2=O)cc1)N1CCN(c2ccccc2Cl)CC1 | -12.1%
COc1ccc(NC(=O)CSc2nnc(-c3ccoc3C)n2CCc2ccccc2)cc1 | -54.3%
O=C(CCCSc1nc2ccccc2c(=O)[nH]1)c1ccc(F)cc1 | 3.3%
CCOC(=O)c1c(NC(=O)CN2CCN(C(=O)c3ccco3)CC2)sc(C(N)=O)c1C | -20.1%
Cc1ccc(-c2nc(CSCC(=O)N3CCN(c4ccccn4)CC3)c(C)o2)cc1 | -25%
O=P(C(c1ccc2c(c1)OCO2)N1CCOCC1)(N1CCOCC1)N1CCOCC1 (stereo not drawn) | 4.64%
Cc1cccn2c(=O)c3cc(C#N)c(=NC(=O)c4ccncc4)n(CCCOC(C)C)c3nc12 | -85.1%
CC(NC(=O)Cc1cccs1)c1ccccc1 (stereo not drawn) | 24.5%
COc1ccc(CN(C)CCc2ccccn2)c(OC)c1OC.O=C(O)C(=O)O | -38.9%
Cn1cnnc1Sc1ccc(S(C)(=O)=O)cc1[N+](=O)[O-] | 13%
CCOC(=O)n1c(=O)[nH]c2ccc(Br)cc21 | 2.18%
COc1cccc(C(=O)C2CCCN(Cc3cccc4c3OCO4)C2)c1 (stereo not drawn) | -49.4%
CCC1(C)Cc2c(sc3c2c(=O)n(-c2ccccc2)c(=O)n3C)CO1 (stereo not drawn) | 5.26%
COc1ccc(-c2nnc(NC(=O)c3ccc([N+](=O)[O-])o3)o2)c(OC)c1 | 19.2%
Cc1cccc(/C(N)=N/OC(=O)c2ccc(Cl)cc2Cl)c1 | 8.46%
CN1CCN(C(=S)c2ccc(Cl)cc2)CC1 | 3.39%
COc1ccc(C2=NN(c3ccccc3)C(c3cn(CCC(=O)O)nc3-c3ccccc3)C2)cc1 (stereo not drawn) | 1.09%

Structure (SMILES) | hERG current change (%, negative = inhibition) at 10uM
N#Cc1nc(-c2ccco2)oc1NCCCn1ccnc1 | -19.7%
Cc1nc2sccn2c(=O)c1CCN1CCC(=C(c2ccc(F)cc2)c2ccc(F)cc2)CC1 | -78.6%
Cc1ccc2c(c1)N(C(=O)CCC(=O)NCCCN1CC(C)CC(C)C1)CCO2 (stereo not drawn) | -56.2%
CC(C)N(Cc1nnc(-c2ccccc2Br)o1)C(=O)c1cc(Cl)nc2ccccc12 | -24.9%
O=[N+]([O-])c1cccc(S(=O)(=O)c2ccc(NCCO)c([N+](=O)[O-])c2)c1 | -51%
O=C(Nc1ccccc1)/C(=C/c1cccnc1)NC(=O)c1ccccc1 | 2.08%
O=C(CSC1=Nc2ccccc2C2=NC(CC(=O)NCc3ccco3)C(=O)N12)NCC1CCCO1 (stereo not drawn) | 7.92%
Oc1ccccc1C1=Nc2ncnn2C(c2ccccc2)C1 (stereo not drawn) | -16.6%
CCc1onc(C)c1C(=O)Nc1ccc(N2CCOCC2)cc1 | 15%
Cc1cccc(C)c1NC(=O)CCS(=O)(=O)c1cccc2nsnc12 | -4.59%
COC(=O)[C@@H](NC(=O)N(C1CCCCC1)C1CCCCC1)C(C)C | -7.86%
Cc1cccc(NC(=O)c2cc(S(=O)(=O)NCc3ccco3)ccc2F)c1C | 4.11%
CCn1c(-c2cc(OC)c(OC)c(OC)c2)n[nH]c1=S | 12.1%
CC(=O)N1C(Nc2ccc(Cl)cc2)CCN1c1ccccc1 (stereo not drawn) | 9.96%
CCc1ccc(-c2cn(-c3nc(C)cc(C)n3)c(=N)o2)cc1 | -71.8%
O=C(C1=C[C@H](c2coc3ccccc3c2=O)C[C@H](OCCCCO)O1)N1CCN(Cc2ccc3c(c2)OCO3)CC1 | -64.4%
COc1ccc(CN2CCN(Cc3ccc(Br)cc3)CC2)c(OC)c1OC.O=C(O)C(=O)O | -69.7%
Cc1ccc(CNc2nc(-c3cccs3)nc3ccccc23)cc1 | 12.1%
Cc1nnc(SC(C)C(=O)Nc2ccc(S(=O)(=O)N3CCCCC3)cc2)s1 (stereo not drawn) | -18.4%
COc1ccc(C(C#N)C2(C)OCCO2)cc1OC (stereo not drawn) | -4.08%
CCO.Cc1nn(-c2ccccn2)c2c1C(c1ccsc1)C1=C(CCCC1=O)N2 (stereo not drawn) | -16.1%
